Experimental findings from PubChem BioAssay (NCI) are described below.

Among the test systems are SR leukemia; RPMI-8226 leukemia; OVCAR-8 ovarian; OVCAR-5 ovarian; OVCAR-4 ovarian; IGROV1 ovarian; OVCAR-3 ovarian; HS 578T breast; NCI/ADR-RES ovarian; T-47D breast; BT-549 breast; MDA-MB-435 melanoma; SW-620 colon; MCF7 breast; HCT-116 colon; HCC-2998 colon; KM12 colon; SK-OV-3 ovarian.
Common to all, as to assay: NCI-60 one-dose screen, 48 h (100 = growth as untreated, 0 = no growth, -100 = all killed)
Holding throughout (conditions): 10 µM unless noted

The panel holds about 83,000 compounds, 20% with a hit somewhere; the sample as a whole holds those more often.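 96-well plates, one dose, 48 hours. Percent growth reported; active if below 10.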 Unmarked numbers belong to inactive results. The source made the active and inactive calls.

As to `O=C(CCl)N1c2cccc3cccc(c23)N(C(=O)CCl)C1c1cn(-c2ccccc2)nc1-c1cccc([N+](=O)[O-])c1`, the growth in the assay with SR leukemia is 17.8%; with RPMI-8226 leukemia it was -6.92% (active); in the assay on OVCAR-8 ovarian it was 79.3%; in the assay on OVCAR-5 ovarian it was 108%; in the assay with OVCAR-4 ovarian, 96%; in the assay on IGROV1 ovarian it was 79.5%. For the same compound, the growth in the assay on OVCAR-3 ovarian is 61.6%; in the assay with HS 578T breast, 98.6%; in the assay with NCI/ADR-RES ovarian, 94.6%; with T-47D breast, 87.7%; in the assay with BT-549 breast, 98.5%; in the assay on MDA-MB-435 melanoma, 84.2%. The growth in the assay on SW-620 colon is 35.4%; with MCF7 breast, 51.6%; in the assay on HCT-116 colon, 37.3%; in the assay with HCC-2998 colon, 104%; with KM12 colon, 101%.

Regarding `CNCCNc1nc2ccccc2c2c(=O)c3cc(F)ccc3oc12`, the growth in the assay on SR leukemia is 22.7%; in the assay on RPMI-8226 leukemia it was 47.8%; with OVCAR-8 ovarian it was 47%; with OVCAR-5 ovarian, 80.4%; in the assay with OVCAR-4 ovarian, 54.8%; in the assay on IGROV1 ovarian it was 49.6%. Moreover, the growth in the assay on OVCAR-3 ovarian was 69.3%; in the assay on HS 578T breast, 70.6%; in the assay with NCI/ADR-RES ovarian, 47.8%; in the assay with T-47D breast, 96.1%; with BT-549 breast, 69.9%; with MDA-MB-435 melanoma, 76.5%. Moreover, the growth with SW-620 colon was 33.6%; with MCF7 breast it was 45.2%; in the assay on HCT-116 colon, 27.2%; in the assay on HCC-2998 colon, 71.2%; with KM12 colon, 41.8%.

On to `Cc1nc(Nc2ccc(NC(=S)Nc3ccccc3)cc2)nc2nc(Nc3cccc(Cl)c3)[nH]c(=O)c12`, for which the growth with SR leukemia is 62.7%; in the assay with RPMI-8226 leukemia, 57.2%; in the assay with OVCAR-8 ovarian, 97.2%; in the assay on OVCAR-5 ovarian, 101%; in the assay on OVCAR-4 ovarian, 102%; in the assay with SK-OV-3 ovarian, 95.7%. The growth is 139% with OVCAR-3 ovarian; 67.1% in the assay with HS 578T breast; 110% in the assay on NCI/ADR-RES ovarian; 89.1% in the assay on T-47D breast; 108% in the assay on MDA-MB-435 melanoma; 98.3% in the assay with SW-620 colon. Besides, the growth was 89.8% in the assay with MCF7 breast, 94.4% with HCT-116 colon, 114% in the assay with HCC-2998 colon and 106% in the assay on KM12 colon.

With `C/C(Cc1ccc(Cl)cc1)=C(/c1ccc(Cl)cc1)c1ccc(OCCN(C)C)cc1`, the growth is -41.1% (active) in the assay on SR leukemia; -41.4% (active) in the assay on RPMI-8226 leukemia; 69.2% in the assay on OVCAR-8 ovarian; 81.2% in the assay with OVCAR-5 ovarian; 40.3% in the assay on OVCAR-4 ovarian; 110% in the assay on SK-OV-3 ovarian. Besides, the growth is 56.4% in the assay with IGROV1 ovarian; 61% in the assay on HS 578T breast; 47.9% with T-47D breast; 103% with BT-549 breast; 44.6% in the assay with MDA-MB-435 melanoma; -32.4% (active) in the assay on SW-620 colon. Besides, the growth in the assay on MCF7 breast was 11%; in the assay on HCT-116 colon it was 16.5%; in the assay on HCC-2998 colon, 1.6% (active); with KM12 colon it was 27.9%.

In the case of `O=C(c1ccccc1)c1ccc(N2C(=O)C3C4c5ccccc5C(/C=C/C(=O)c5ccccn5)(c5ccccc54)C3C2=O)cc1` (stereo not drawn), the growth in the assay with SR leukemia was 13.7%; with RPMI-8226 leukemia it was 3.95% (active); in the assay with OVCAR-8 ovarian, 26.4%; with OVCAR-5 ovarian, 29.9%; in the assay on OVCAR-4 ovarian, 32.4%; in the assay on IGROV1 ovarian, -19.8% (active). Moreover, the growth in the assay with OVCAR-3 ovarian is -54.1% (active); with HS 578T breast, 9.77% (active); with NCI/ADR-RES ovarian, 20.5%; with T-47D breast, 27%; with BT-549 breast, 22.2%; in the assay with MDA-MB-435 melanoma, 4.74% (active). In addition, the growth with SW-620 colon is 3.76% (active); with MCF7 breast it was 19%; in the assay on HCT-116 colon, -27.4% (active); in the assay on HCC-2998 colon, 25.3%; with KM12 colon, 9.88% (active).

`COc1cc(CNC(=O)/C=C/C=C/c2ccc3c(c2)OCO3)ccc1OCc1cn(-c2ccc(Cl)c(Cl)c2)nn1`: the growth was 24.8% in the assay on SR leukemia; 20.9% in the assay on RPMI-8226 leukemia; 11.3% in the assay on OVCAR-8 ovarian; -19.8% (active) in the assay on OVCAR-5 ovarian; -62.7% (active) in the assay with OVCAR-4 ovarian; 6.63% (active) in the assay on IGROV1 ovarian. In addition, the growth was -62.8% (active) with OVCAR-3 ovarian; 7.23% (active) in the assay on HS 578T breast; 15.9% with NCI/ADR-RES ovarian; -4.43% (active) in the assay on T-47D breast; -8.89% (active) with BT-549 breast; -18.3% (active) with MDA-MB-435 melanoma. Besides, the growth in the assay on SW-620 colon is -33.4% (active); in the assay on MCF7 breast it was -46.2% (active); in the assay on HCT-116 colon it was -30.6% (active); in the assay on HCC-2998 colon it was 51.1%; in the assay with KM12 colon, 1.12% (active).

With `Cc1ccc(S(=O)(=O)NN/C(N)=N\S(=O)(=O)c2cc(C)c(Cl)cc2SCc2ccccc2)cc1`, the growth in the assay on SR leukemia is 70.4%; in the assay on RPMI-8226 leukemia, 34.1%; with OVCAR-8 ovarian it was 109%; in the assay on OVCAR-5 ovarian it was 89.2%; with OVCAR-4 ovarian it was 89.5%; in the assay with SK-OV-3 ovarian, 102%. Besides, the growth in the assay on OVCAR-3 ovarian was 121%; with HS 578T breast, 70.5%; in the assay on NCI/ADR-RES ovarian, 97.1%; in the assay with T-47D breast, 87.9%; in the assay with MDA-MB-435 melanoma it was 96.4%; in the assay on MCF7 breast, 99.8%. The growth was 94.6% in the assay on HCT-116 colon, 107% in the assay on HCC-2998 colon and 97.3% with KM12 colon.

With `NS(=O)(=O)c1cnccc1-n1ccc(=O)c(S(N)(=O)=O)c1`, the growth in the assay on SR leukemia is 86.5%; in the assay with RPMI-8226 leukemia it was 60.4%; with OVCAR-8 ovarian, 100%; in the assay with OVCAR-5 ovarian it was 89.7%; in the assay on OVCAR-4 ovarian, 95.2%; in the assay on SK-OV-3 ovarian, 81.1%. The growth with OVCAR-3 ovarian was 93.3%; with HS 578T breast it was 64%; in the assay on NCI/ADR-RES ovarian, 98.5%; in the assay on T-47D breast, 84.5%; in the assay with MDA-MB-435 melanoma, 91.7%; with SW-620 colon, 97%. In addition, the growth with MCF7 breast is 88.8%; with HCT-116 colon it was 92.5%; in the assay on HCC-2998 colon, 104%; with KM12 colon, 93.3%.

As to `O=C(/C=C/C12c3ccccc3C(c3ccccc31)C1C(=O)N(c3ccc(Cl)cc3)C(=O)C12)c1ccccn1` (stereo not drawn), the growth in the assay on SR leukemia is 13.6%; in the assay with RPMI-8226 leukemia, 3.98% (active); with OVCAR-8 ovarian, 21.1%; with OVCAR-5 ovarian, -43.3% (active); in the assay with OVCAR-4 ovarian, -6.96% (active); with IGROV1 ovarian, -36.6% (active). The growth is -71.6% (active) in the assay with OVCAR-3 ovarian; 13.9% in the assay with HS 578T breast; 8.16% (active) in the assay on NCI/ADR-RES ovarian; -3.33% (active) in the assay with T-47D breast; -49.6% (active) in the assay on BT-549 breast; -29.1% (active) in the assay with MDA-MB-435 melanoma. The growth was -12.4% (active) in the assay on SW-620 colon; 2.48% (active) with MCF7 breast; -69.2% (active) in the assay with HCT-116 colon; -87.4% (active) with HCC-2998 colon; -60.8% (active) with KM12 colon.
